Compound activity as filed in PubChem.
L3MBTL1 inh = L3MBTL1 (human) inhibition; 230,000 tested, 0.66% active; Potency, µM (titrated, usually from 57.1 µM), hits mostly inhibitors; Q9Y468; AlphaScreen L3MBTL1–H3K9me1 peptide binding; note: nearly all actives have a fitted effect of over 60% in size
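First, the protein-peptide complex forms for 30 min at room temperature (L3MBTL1 50 nM, biotinylated H3K9me1 peptide 75 nM). Next, compounds are pin-transferred and incubated 30 min. Finally, AlphaScreen beads are added and read after 30 min.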
G9a block = inhibitors of human histone lysine methyltransferase G9a. G9a H3K9 monomethylation, AlphaScreen, 2 h. Q96KQ7. 350,000 tested, 8.8% active. Potency, µM (highest dose often 102 µM), actives largely listed as inhibitors. AID 504332; note: nearly all actives have a fitted effect of over 75% in size
Target sequence (Q96KQ7 913-1193 limits assumed): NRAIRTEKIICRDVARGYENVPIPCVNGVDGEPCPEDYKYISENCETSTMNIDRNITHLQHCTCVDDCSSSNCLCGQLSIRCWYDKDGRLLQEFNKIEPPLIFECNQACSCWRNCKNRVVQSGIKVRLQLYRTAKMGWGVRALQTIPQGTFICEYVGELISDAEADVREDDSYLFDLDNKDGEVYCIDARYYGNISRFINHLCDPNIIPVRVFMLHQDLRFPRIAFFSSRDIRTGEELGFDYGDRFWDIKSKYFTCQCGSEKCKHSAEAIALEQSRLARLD
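G9a (20 nM) was preincubated 15 min with compound, then reacted 2 h at room temperature with 500 nM biotin-H3K9 peptide and 20 µM SAM. Monomethyl-H3K9 detected by AlphaScreen using anti-H3K9me1 antibody.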
PI5P4K alpha inh = inhibitors of human PI5P4K alpha | P48426 | PI5P4Kalpha enzyme, ADP-Glo luminescence, 60 min; stronger effect = lower value | max response, % | 330,000 tested, 1.2% active | AID 652105; active = max response of -50% or lower; inconclusive = between -30% and -50%; inactive = -30% or higher; note: value at the top dose of about 77 µM
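qHTS, 1536-well: enzyme/substrate mix, compound by pin tool, 5 microM ATP final; RT 60 min; ADP-Glo reagents 1 (45 min) then 2 (30 min); luminescence.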
JMJD2A Tudor = blocks the human JMJD2A Tudor domain | O75164 | AlphaScreen JMJD2A-Tudor / H3K4me3 peptide binding | Potency, µM (titrated, usually from 114 µM), most hits filed as inhibitors | 390,000 tested, 4.4% active | AID 504339; note: nearly all actives have a fitted effect of over 50% in size
BAZ2B inh = inhibitors of human BAZ2B bromodomain. Q9UIF8. AlphaScreen BAZ2B-H3K14Ac peptide displacement. Potency, µM (top dose mostly 114 µM), hits mostly inhibitors. 360,000 tested, 4.4% active. AID 504333; note: nearly all actives have a fitted effect of over 60% in size
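Complex of BAZ2B and biotin-H3K14Ac (50 nM apiece) forms over 30 min at RT, then faces library compounds up to 110 uM for another 30 min; AlphaScreen beads added, 20 min dark incubation, luminescence read.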
HP1b chromo inh = inhibitors of HP1-beta chromodomain binding to methylated histone tails. AID 540317. AlphaScreen HP1-beta / biotin-H3K9me3 peptide binding. Potency, µM (doses to about 114 µM), hits mostly inhibitors. 390,000 tested, 0.56% active. P83916; note: nearly all actives have a fitted effect of over 70% in size
Target sequence (P83916 whole entry, looked up): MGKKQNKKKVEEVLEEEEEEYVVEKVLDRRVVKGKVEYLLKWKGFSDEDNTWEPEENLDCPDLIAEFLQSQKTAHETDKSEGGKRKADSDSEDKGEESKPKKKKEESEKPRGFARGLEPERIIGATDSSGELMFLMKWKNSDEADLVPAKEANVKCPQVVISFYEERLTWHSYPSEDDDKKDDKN
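HP1-beta protein (50 nM final) preincubated 30 min at room temperature with biotinylated H3(1-18)K9me3 peptide (50 nM) in PBS pH 7.4, 0.01% Tween-20, then compound added for 30 min. AlphaScreen streptavidin donor/nickel chelate acceptor beads (10 ug/mL final), 30 min dark, luminescence read.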
Of the large screens only hits and unclear results are named; the others gave an inactive call; ! = repeats disagree. This is a sample that favours compounds with a hit; in the whole collection about 11% have one here. Unless noted, calls come from the whole dose curve; as a rule, active = well fitted inhibition curve with a large enough effect; inconclusive = small, poorly fitted or top-dose-only effect; inactive = no such curve, though single readings can be large or run the other way.

CCc1cccc(CC)c1-n1c(-c2cccnc2)n[nH]c1=S	G9a block inconclusive, JMJD2A Tudor inconclusive
CCN(CC)CCCNC(=O)c1nn(C)c2c1CS(=O)(=O)c1ccccc1-2	G9a block 25µM (no result: L3MBTL1 inh, PI5P4K alpha inh)
Cc1nc(C(=O)NCCO)cc2c1[nH]c1ccccc12	none (no result: L3MBTL1 inh)
COc1ccc(-c2sc(Nc3ccccc3)n[n+]2-c2ccccc2)cc1Br	JMJD2A Tudor 79µM, BAZ2B inh 50µM
Cc1ccc(C(=O)NN2C(=O)CSC2=S)cc1	none
COc1cccc(C2=CC(c3ccccc3F)n3ncc(C(=O)Nc4ccc(F)cc4)c3N2)c1 (stereo unspecified)	G9a block inconclusive, JMJD2A Tudor inconclusive (no result: L3MBTL1 inh, PI5P4K alpha inh)
Cc1ccccc1C(=O)Nc1nc(=S)ss1	G9a block 13µM, PI5P4K alpha inh inconclusive, JMJD2A Tudor inconclusive
COc1ccc(N2CCN(C(=O)CCNS(=O)(=O)c3ccc(C)cc3)CC2)cc1	G9a block 50µM (no result: L3MBTL1 inh)
COc1cccc(-n2ccnc2SCC(=O)Nc2nc3ccc(C)cc3s2)c1	none (no result: L3MBTL1 inh, PI5P4K alpha inh)
CCOc1ccccc1NC(=O)Cn1c(=O)n(CCCC(=O)NCCc2ccc(C)cc2)c(=O)c2ccccc21	none (no result: L3MBTL1 inh, PI5P4K alpha inh)
O=C1C(=O)c2ccccc2C(O)=C1c1cccc([N+](=O)[O-])c1	G9a block 56.2µM, PI5P4K alpha inh inconclusive, BAZ2B inh inconclusive, HP1b chromo inh inconclusive
Cc1nn2c(=O)cc(COC(=O)c3cccc(NC(=O)c4ccc(F)cc4)c3)nc2s1	none (no result: L3MBTL1 inh, PI5P4K alpha inh)
Cc1ccc(C(C)C)c(OCCCCN2CCNCC2)c1	G9a block 4µM, JMJD2A Tudor 7.1µM, BAZ2B inh 28µM, HP1b chromo inh inconclusive
COc1ccc(-c2cn3cc(Cl)ccc3n2)cc1OC	G9a block 79µM, BAZ2B inh inconclusive
COc1ccc(CNC(=O)C2CCN(c3nnc(-n4cccc4CNc4ccc(C)cc4)s3)CC2)c(OC)c1	G9a block 1.4µM (no result: L3MBTL1 inh, PI5P4K alpha inh)
CCOc1c(C=C(C#N)C#N)c2ccccc2n1CC	G9a block 10µM, JMJD2A Tudor inconclusive
N#CC1=C(N)N(c2ccc(Cl)cc2)C2=C(C(=O)CCC2)C1c1cc(CN2CCOCC2)cs1 (stereo unspecified)	BAZ2B inh inconclusive (no result: L3MBTL1 inh, PI5P4K alpha inh)
OC(CNc1ccccc1)COc1ccc(OCC(O)CNc2ccccc2)cc1 (stereo unspecified)	G9a block inconclusive, JMJD2A Tudor 50µM, BAZ2B inh 50µM
Cc1cccnc1NC(=O)Cn1nc(-c2ccccc2)oc1=S	G9a block 50µM, JMJD2A Tudor 79µM
S=C(Nc1cccc(Cl)c1Cl)Nn1cnnc1	G9a block 3.98µM, JMJD2A Tudor inconclusive, BAZ2B inh inconclusive, HP1b chromo inh inconclusive
Cc1cc(C)c(NC(=O)CSC2=Nc3ccccc3C3=NC(CC(=O)NCc4cccs4)C(=O)N23)c(C)c1 (stereo unspecified)	BAZ2B inh inconclusive (no result: L3MBTL1 inh, PI5P4K alpha inh)
CCCCc1nc2ccccc2c(N)c1CCC (tested in a mixture with another compound)	none
CCOC(=O)c1ccc(NC(=O)CC2C(=O)N(c3ccc(C)cc3)C(=O)N2C2CCCC2)cc1 (stereo unspecified)	none (no result: L3MBTL1 inh, PI5P4K alpha inh)
O=C(O)CSc1c(O)c2ccccc2[nH]c1=O	G9a block 4.5µM, PI5P4K alpha inh inconclusive, JMJD2A Tudor 11µM, BAZ2B inh 14µM
COc1ccc(NC(=O)CCS(=O)(=O)c2ccc3c(c2)NC(=O)C(C)S3)cc1OC (stereo unspecified)	JMJD2A Tudor 17.8µM (no result: L3MBTL1 inh)
Cc1nc2cnc(N3CCNCC3)nc2n(C2CC2)c1=O	none (no result: L3MBTL1 inh, PI5P4K alpha inh, JMJD2A Tudor, BAZ2B inh, HP1b chromo inh)
C(=C\c1sc(Nc2ccccc2)n[n+]1-c1ccccc1)/c1ccccc1	JMJD2A Tudor 56µM, HP1b chromo inh inconclusive (no result: L3MBTL1 inh, G9a block, BAZ2B inh)
Nc1nc(NCc2ccccc2)nc(Nc2cccc(F)c2)c1[N+](=O)[O-]	L3MBTL1 inh inconclusive (no result: PI5P4K alpha inh)
Cc1nn(-c2ccc(C(=O)O)cc2)c(N)c1-c1ccccc1	none
COc1ccccc1N1CC(C)(C)C(=O)N(C(=O)c2ccc(C)cc2)C1=S	BAZ2B inh inconclusive (no result: G9a block)
CCOc1ccc(-c2nc(CNC(=O)Nc3ccccc3)c(C)o2)cc1	none (no result: L3MBTL1 inh, PI5P4K alpha inh)
CC(CNC(=O)Cn1ncc2c3ccccc3n(Cc3cccc(Cl)c3)c2c1=O)c1ccccc1 (stereo unspecified)	JMJD2A Tudor inconclusive (no result: L3MBTL1 inh, PI5P4K alpha inh)
COc1cc(OC)cc(C(=O)NC2CCSc3ccccc32)c1 (stereo unspecified)	G9a block inconclusive (no result: L3MBTL1 inh)
